The values below come from ChEMBL document CHEMBL3433997, “St. Jude Leishmania screening dataset” (2016).

Solute carrier family 2, facilitated glucose transporter member 1 (Homo sapiens), sequence (P11166 whole entry): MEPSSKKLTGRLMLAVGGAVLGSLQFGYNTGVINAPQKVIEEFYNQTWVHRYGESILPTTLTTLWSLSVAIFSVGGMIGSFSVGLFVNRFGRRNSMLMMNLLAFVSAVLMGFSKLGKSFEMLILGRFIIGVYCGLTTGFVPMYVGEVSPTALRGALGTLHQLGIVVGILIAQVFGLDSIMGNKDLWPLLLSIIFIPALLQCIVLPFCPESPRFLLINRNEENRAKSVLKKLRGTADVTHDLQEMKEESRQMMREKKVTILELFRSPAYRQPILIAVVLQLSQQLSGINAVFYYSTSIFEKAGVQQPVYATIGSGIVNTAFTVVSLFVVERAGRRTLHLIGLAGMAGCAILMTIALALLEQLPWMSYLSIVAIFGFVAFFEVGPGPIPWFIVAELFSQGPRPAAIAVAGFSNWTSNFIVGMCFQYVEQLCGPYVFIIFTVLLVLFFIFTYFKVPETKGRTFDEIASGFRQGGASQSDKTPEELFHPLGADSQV

One test addresses Solute carrier family 2, facilitated glucose transporter member 1 (Homo sapiens) (UniProt P11166). The test can be described thus: ST_JUDE_LEISH: Cytotoxicity at 2uM final concentration against transgenic Leishmania Mexicana promastigotes LmGLUT1 that are glucose transport deficient and complemented with the human glucose transporter GLUT1. Activity is measured by DNA content using SYBR green in vitro. The test is classed as functional.
As usually defined, the inhibition is the drop in the measured response relative to a control, in per cent. Take `CCCN(CCC)C(=O)c1cc(C(=O)N[C@@H](Cc2ccccc2)[C@H](O)CNC(C)(C)c2cccc(C(F)(F)F)c2)cc(N2CCCCS2(=O)=O)c1`: the inhibition is -1.43%.

For `N#CCCN1CCN(Cc2ccc(-c3ccc(-c4nc5cc(F)ccc5[nH]4)s3)cc2)CC1`, the inhibition stood at 5.49%.

For `Cc1cc(N2CCCN(C)CC2)nc(Nc2ccc(Br)cc2)n1`, the inhibition is 5.39%.

Consider `CCCCCN1CCC(NS(=O)(=O)c2cccc(C(=O)Nc3ccc(C(F)(F)F)cc3)c2)C1` (stereo not given), for which the inhibition turned out to be 1.64%.

Consider `COC(=O)C(NC(=O)NC1CCN(c2ccnc(Nc3ccc(F)cc3)n2)C1)c1ccccc1` (stereo not given), for which the inhibition was -3.11%.

Turning to `CCOc1ccc(C2CCN(CCN3CCC(NC(=O)c4ccc(-c5ccc(C(F)(F)F)cc5)cc4)CC3)CC2)c(OCC2CC2)c1`, the inhibition was 3.99%.

Regarding `CCOCc1cnc(C)nc1NCC(=O)c1c(C)[nH]c2cc(C)ccc12`, the inhibition was -0.21%.

In the case of `c1ccc(-c2nnc(-c3ccccn3)nc2NC2CCCCC2)cc1`, the inhibition was found to be 80%.

As to `O=C(Nc1ccccc1)N(Cc1cccc(-c2cccc(CNCc3ccc4c(c3)OCO4)c2)c1)C1CCN(Cc2ccccc2)CC1`, the inhibition came to 0.53%.

Consider `Cn1nc(-c2ccc(Cl)cc2)c2cc(C(=O)NCCN3CCOCC3)sc21`, for which the inhibition was -0.16%.

For the molecule `c1ccc(CCNCc2ccc(-c3cccc(CNc4ccc5ncccc5c4)c3)cc2)cc1`, the inhibition stood at 14.6%.

On to `Cc1ccc(CN2CCCN(Cc3cccc(NC(=O)c4cc5ccccc5s4)c3)CC2)cc1C`, for which the inhibition amounted to 0.56%.

With `Cc1cc(C)c(NC(=O)NC2CCN(CCCCCNC(=O)/C=C/c3ccc(Cl)c(Cl)c3)CC2)c(C)c1`, the inhibition turned out to be 4.35%.

For the molecule `COc1cc2ccccc2cc1CCNCCCCNCCc1cc2ccccc2cc1OC`, the inhibition was found to be 101%.

For the molecule `COc1ccc2nccc([C@@H](O)CN3CCC(NC(=O)c4ccc(OC)c(N)c4)CC3)c2c1`, the inhibition is 14.9%.

With `CC[C@H](C)CNC(=O)c1ccnc(-c2cccc(CN3CCC(N4CCCC4)CC3)c2)c1`, the inhibition was determined as 0.78%.

On to `O=C(Nc1ccc(-c2nc3ccccc3[nH]2)cc1)c1cccc([N+](=O)[O-])c1`, for which the inhibition was determined as 1.01%.

In the case of `CCCNS(=O)(=O)c1ccc(NC(=O)C(C)Oc2ccc([N+](=O)[O-])cc2)cc1` (stereo not given), the inhibition came out at 0.31%.

For `COc1ccc(CNC(=O)c2cnc3c(O)cccc3c2Nc2cccc(NC(=O)c3ccc(-c4ccccc4)cc3)c2)cc1`, the inhibition was found to be 76.8%.

With `CC(=O)Nc1cccc(C(=O)Nc2ccc(-c3cccc(-c4nc5cccc(C)c5[nH]4)c3)cc2)c1`, the inhibition came out at 0.48%.

Turning to `CC(=O)N(C)C1CCN(Cc2cccc(-c3ccc(-c4nc5cc(C(F)(F)F)ccc5[nH]4)cc3)c2)C1` (stereo not given), the inhibition is 2.39%.

As for `CCn1cc2c3c(cc(C(=O)N[C@@H](Cc4ccccc4)[C@H](O)CNC4CCOCC4)cc31)N(C)S(=O)(=O)CC2`, the inhibition turned out to be 0.41%.

In the case of `CCN(CC)c1cc(C)c2cc(NC(=O)c3cc(=O)c4ccccc4o3)ccc2n1`, the inhibition is 6.32%.

Turning to `Cc1nc(-c2ccc(-c3ccc(NC(=O)c4coc5ccc(N6CC(C)NC(C)C6)cc45)cc3)c(C)c2)no1` (stereo not given), the inhibition stood at 3.42%.

For the molecule `CC(CN1CCN(C)CC1)C(=O)Nc1cccc(-c2ccc(-c3nc4ccccc4[nH]3)s2)c1` (stereo not given), the inhibition is -1.1%.

Turning to `CCCNCc1ccc(-c2ccc(CN(CCOC)C(=O)c3ccccc3)cc2)nc1`, the inhibition was found to be 1.21%.

For the molecule `CCCCCN1CCN(Cc2cccc(NC(=O)c3ccc(Cl)c(Cl)c3)c2)CC1`, the inhibition amounted to 1.39%.

`Cc1ccc(C(=O)NCC2CCN(c3ccc(C(F)(F)F)cc3NC(=O)c3ccco3)CC2)cn1`: the inhibition is 2.76%.

Take `Nc1ccc(-c2ccc3ccnc(N)c3c2)cc1`: the inhibition worked out at 0.24%.

Turning to `CN1CCC(Oc2cc(NC(=O)Nc3ccc(-c4ccncc4)c(Cl)c3)ccc2Cl)CC1`, the inhibition was found to be 16%.

For `N=C1NC(=N)N(OCCCCCCON2C(=N)NC(=N)NC2C=Cc2ccccc2)C(C=Cc2ccccc2)N1` (stereo not given), the inhibition turned out to be 1.73%.

Take `O=C(/C=C/c1ccccc1Cl)Nc1ccc(Br)c(OCCN2CCC(O)(c3ccccc3)CC2)c1`: the inhibition was 2.66%.

In the case of `O=C(Cc1ccccn1)Nc1cccc(-c2cccc(-c3nc4cc(C(F)(F)F)ccc4[nH]3)c2)c1`, the inhibition was 0.14%.

Consider `CCc1c(CCNCCCCCCNCCc2ccc(Br)cc2)ccc(O)c1O`, for which the inhibition was -0.07%.

For `NC(=O)c1ccc(NC(=O)CN(Cc2ccc(Cl)cc2)S(=O)(=O)c2ccccc2)cc1`, the inhibition was 7.52%.

Regarding `CNCCNCc1ccc(-c2ccc(-c3nc4cc(C(F)(F)F)ccc4[nH]3)cc2)cc1`, the inhibition is -0.49%.

Take `Cc1c[nH]c2ccc(/C=C/C(=O)NC3CCC(CCN4CCc5ccc(C#N)cc5CC4)CC3)cc12` (stereo not given): the inhibition came out at 5.06%.

For `CC1CN(c2nc(NCCc3ccc(O)cc3)nc(NCc3ccccc3-c3ccc(C(F)(F)F)cc3)n2)CC(C)N1` (stereo not given), the inhibition turned out to be 4.25%.

With `O=[N+]([O-])c1ccccc1/C=N/Nc1ccnc2cc(Cl)ccc12`, the inhibition amounted to 4.36%.

With `NC1=NC(CCc2ccccc2)N(c2ccc(Cl)cc2)C(N)=N1` (stereo not given), the inhibition worked out at 7.41%.

In a further test the target is Hexose transporter 1 (Plasmodium falciparum) (UniProt O97467). Kind of test: ST_JUDE_LEISH: Cytotoxicity at 2uM final concentration against transgenic Leishmania Mexicana promastigotes LmPfHT that are glucose transport deficient and complemented with the Plasmodium falciparum hexose transporter. Activity is measured by DNA content using SYBR green in vitro. The test is classed as functional.
In the case of `CCCN(CCC)C(=O)c1cc(C(=O)N[C@@H](Cc2ccccc2)[C@H](O)CNC(C)(C)c2cccc(C(F)(F)F)c2)cc(N2CCCCS2(=O)=O)c1`, the inhibition was 4.18%.

`N#CCCN1CCN(Cc2ccc(-c3ccc(-c4nc5cc(F)ccc5[nH]4)s3)cc2)CC1`: the inhibition was 0.84%.

Take `Cc1cc(N2CCCN(C)CC2)nc(Nc2ccc(Br)cc2)n1`: the inhibition was -1.23%.

As to `CCCCCN1CCC(NS(=O)(=O)c2cccc(C(=O)Nc3ccc(C(F)(F)F)cc3)c2)C1` (stereo not given), the inhibition is 1.94%.

For the molecule `COC(=O)C(NC(=O)NC1CCN(c2ccnc(Nc3ccc(F)cc3)n2)C1)c1ccccc1` (stereo not given), the inhibition was -1.97%.

As to `CCOc1ccc(C2CCN(CCN3CCC(NC(=O)c4ccc(-c5ccc(C(F)(F)F)cc5)cc4)CC3)CC2)c(OCC2CC2)c1`, the inhibition worked out at 3%.

Turning to `CCOCc1cnc(C)nc1NCC(=O)c1c(C)[nH]c2cc(C)ccc12`, the inhibition was -0.79%.

Regarding `c1ccc(-c2nnc(-c3ccccn3)nc2NC2CCCCC2)cc1`, the inhibition came out at 79.8%.

Consider `O=C(Nc1ccccc1)N(Cc1cccc(-c2cccc(CNCc3ccc4c(c3)OCO4)c2)c1)C1CCN(Cc2ccccc2)CC1`, for which the inhibition was determined as 1.69%.

Turning to `Cn1nc(-c2ccc(Cl)cc2)c2cc(C(=O)NCCN3CCOCC3)sc21`, the inhibition turned out to be 1.5%.

Take `c1ccc(CCNCc2ccc(-c3cccc(CNc4ccc5ncccc5c4)c3)cc2)cc1`: the inhibition stood at 11.7%.

For the molecule `Cc1ccc(CN2CCCN(Cc3cccc(NC(=O)c4cc5ccccc5s4)c3)CC2)cc1C`, the inhibition is 0.71%.

Consider `Cc1cc(C)c(NC(=O)NC2CCN(CCCCCNC(=O)/C=C/c3ccc(Cl)c(Cl)c3)CC2)c(C)c1`, for which the inhibition came out at 2.53%.

On to `COc1cc2ccccc2cc1CCNCCCCNCCc1cc2ccccc2cc1OC`, for which the inhibition was determined as 82.7%.

With `COc1ccc2nccc([C@@H](O)CN3CCC(NC(=O)c4ccc(OC)c(N)c4)CC3)c2c1`, the inhibition was determined as 16.7%.

Take `CC[C@H](C)CNC(=O)c1ccnc(-c2cccc(CN3CCC(N4CCCC4)CC3)c2)c1`: the inhibition was -0.95%.

As for `O=C(Nc1ccc(-c2nc3ccccc3[nH]2)cc1)c1cccc([N+](=O)[O-])c1`, the inhibition was -1.86%.

On to `CCCNS(=O)(=O)c1ccc(NC(=O)C(C)Oc2ccc([N+](=O)[O-])cc2)cc1` (stereo not given), for which the inhibition was 0.29%.

For `COc1ccc(CNC(=O)c2cnc3c(O)cccc3c2Nc2cccc(NC(=O)c3ccc(-c4ccccc4)cc3)c2)cc1`, the inhibition turned out to be 79.7%.

`CC(=O)Nc1cccc(C(=O)Nc2ccc(-c3cccc(-c4nc5cccc(C)c5[nH]4)c3)cc2)c1`: the inhibition was determined as 1.78%.

For `CC(=O)N(C)C1CCN(Cc2cccc(-c3ccc(-c4nc5cc(C(F)(F)F)ccc5[nH]4)cc3)c2)C1` (stereo not given), the inhibition is -4.29%.

With `CCn1cc2c3c(cc(C(=O)N[C@@H](Cc4ccccc4)[C@H](O)CNC4CCOCC4)cc31)N(C)S(=O)(=O)CC2`, the inhibition amounted to 0.29%.

For `CCN(CC)c1cc(C)c2cc(NC(=O)c3cc(=O)c4ccccc4o3)ccc2n1`, the inhibition was 6.88%.

With `Cc1nc(-c2ccc(-c3ccc(NC(=O)c4coc5ccc(N6CC(C)NC(C)C6)cc45)cc3)c(C)c2)no1` (stereo not given), the inhibition was 5.16%.

Turning to `CC(CN1CCN(C)CC1)C(=O)Nc1cccc(-c2ccc(-c3nc4ccccc4[nH]3)s2)c1` (stereo not given), the inhibition was -1.46%.

Turning to `CCCNCc1ccc(-c2ccc(CN(CCOC)C(=O)c3ccccc3)cc2)nc1`, the inhibition was found to be 0.61%.

As to `CCCCCN1CCN(Cc2cccc(NC(=O)c3ccc(Cl)c(Cl)c3)c2)CC1`, the inhibition was 1.08%.

As for `Cc1ccc(C(=O)NCC2CCN(c3ccc(C(F)(F)F)cc3NC(=O)c3ccco3)CC2)cn1`, the inhibition is -2.99%.

Consider `Nc1ccc(-c2ccc3ccnc(N)c3c2)cc1`, for which the inhibition was -0.79%.

For `CN1CCC(Oc2cc(NC(=O)Nc3ccc(-c4ccncc4)c(Cl)c3)ccc2Cl)CC1`, the inhibition worked out at 13.7%.

On to `N=C1NC(=N)N(OCCCCCCON2C(=N)NC(=N)NC2C=Cc2ccccc2)C(C=Cc2ccccc2)N1` (stereo not given), for which the inhibition was 2.16%.

Turning to `O=C(/C=C/c1ccccc1Cl)Nc1ccc(Br)c(OCCN2CCC(O)(c3ccccc3)CC2)c1`, the inhibition amounted to 0.95%.

`O=C(Cc1ccccn1)Nc1cccc(-c2cccc(-c3nc4cc(C(F)(F)F)ccc4[nH]3)c2)c1`: the inhibition came to 1.02%.

For the molecule `CCc1c(CCNCCCCCCNCCc2ccc(Br)cc2)ccc(O)c1O`, the inhibition came out at 0.74%.

As for `NC(=O)c1ccc(NC(=O)CN(Cc2ccc(Cl)cc2)S(=O)(=O)c2ccccc2)cc1`, the inhibition amounted to 5.01%.

Regarding `CNCCNCc1ccc(-c2ccc(-c3nc4cc(C(F)(F)F)ccc4[nH]3)cc2)cc1`, the inhibition turned out to be 3.17%.

With `Cc1c[nH]c2ccc(/C=C/C(=O)NC3CCC(CCN4CCc5ccc(C#N)cc5CC4)CC3)cc12` (stereo not given), the inhibition is 5.55%.

With `CC1CN(c2nc(NCCc3ccc(O)cc3)nc(NCc3ccccc3-c3ccc(C(F)(F)F)cc3)n2)CC(C)N1` (stereo not given), the inhibition was 4.62%.

In the case of `O=[N+]([O-])c1ccccc1/C=N/Nc1ccnc2cc(Cl)ccc12`, the inhibition is 4.22%.

Take `NC1=NC(CCc2ccccc2)N(c2ccc(Cl)cc2)C(N)=N1` (stereo not given): the inhibition turned out to be 1.15%.
